# Values without a mark were called inactive. Results filed as inconclusive are left out. A call without a number means that no potency is given here. Calls of active or inactive are those of the source. Unless noted, calls come from the whole dose curve; as a rule, active = well fitted curve in the direction sought with a large enough effect; inconclusive = small, poorly fitted or top-dose-only effect, or another doubt; inactive = no such curve, though single readings can be large; an effect the other way counts as inactive or inconclusive. Peptide text beside a SMILES is read from it.
# Tests used:
# [1] = S16 Schwann cell PMP22 intronic element firefly luciferase assay (AID 624032); note: nearly all actives have a fitted effect of over 30% in size; note: potency is the fitted concentration of half-maximal effect
# Summary of the method: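 Rat S16 Schwann cells stably carrying a PMP22 intronic element-driven Fluc reporter were seeded overnight, then exposed to compounds for 24 h at 37 °C. Luminescence was normalized to PTC124 (positive control) and DMSO (0% activity).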
# [2] = S16 Schwann cell PMP22 intronic element beta-lactamase assay (AID 624044; calls by dose curve; note: nearly all actives have a fitted effect of over 15% in size; note: potency is the fitted concentration of half-maximal effect)
# Summary of the method: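 Rat S16 Schwann cells with beta-Lac driven by a PMP22 intronic element, compound-treated 24 h at 37 °C. LiveBLAzer FRET B/G read: 460 nm normalized to potassium clavulanate vs DMSO; 535 nm FRET as viability; concentration-effect curves classified.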
# [3] = target: Glutaminase kidney isoform, mitochondrial (Homo sapiens) (UniProt O94925); assay: qHTS for Inhibitors of Glutaminase (GLS): LOPAC Validation (AID 624146); settings: glutaminase enzyme activity inhibition; note: potency is the fitted concentration of half-maximal effect; nearly all actives have a fitted effect of over 60% in size
# Summary of the method: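 Compounds were pin-transferred onto hKGA, after which L-glutamine (1 mM solution) and a detection mix of glutamate oxidase, HRP and Amplex Red were added. Initial and 30 min RT fluorescence reads were collected.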
# [4] = target: Glucagon-like peptide 1 receptor (Homo sapiens) (UniProt P43220); assay: qHTS of GLP-1 Receptor Agonists: LOPAC Validation (AID 624148);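 note: higher luminescence signal means agonism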
# Summary of the method: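 HEK293 cells stably co-expressing a cAMP-responsive luciferase reporter and a hypersensitive GLP-1R were plated 12 h at 37 °C and exposed to compounds for 4-6 hr at 37 °C, 5% CO2. Luminescence was read 12 min after adding detection reagent.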
# [5] = qHTS of Nrf2 Activators: LOPAC Validation (AID 624149)
# Summary of the method: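 AREc32 cells carrying an ARE-driven firefly luciferase were grown overnight in OPTI-MEM with 5% FBS, then exposed to compounds for 24 hr at 37 deg C. Luciferase signal was read after 30 min with Steady-Glo at RT.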
# [6] = HTS Assay for Allosteric Antagonists of the Human D2 Dopamine Receptor: Hit Validation in HTRF (AID 624455);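 note: stable D1 dopamine receptor cell line scored for blocking the D1 response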
# Summary of the method: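 Hits were examined in an HTRF assay using cells stably expressing the D1 dopamine receptor, scoring inhibition of the D1-mediated response. The preceding primary screen tracked calcium flux after an EC80 dopamine addition in force-coupled, inducible Hek293 Trex D2 cells.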
# [7] = Cytotoxicity counterscreen for NFkB agonists and antagonists (AID 624476);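 note: cells exposed to compound for 48 hours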; note: potency is the fitted concentration of half-maximal effect
# [8] = qHTS Assay for Identification of Small Molecule Agonists for NFkB Signaling Pathway. (AID 624478)
# Summary of the method: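 NFkB-bla ME-180 cells (beta-lactamase reporter under NFkB response element) were plated overnight, treated with compound plus TNF alpha at 10 pM final (its EC50) for 5 hrs at 37 C, then loaded with LiveBLAzer substrate for 2 hrs.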
# [9] = qHTS Assay for Identification of Small Molecule Antagonists for NFkB Signaling Pathway. (AID 624479; calls by dose curve;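 note: pathway stimulated with TNF alpha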; note: potency is the fitted concentration of half-maximal effect)
# [10] = Cell Proliferation Assay against the TMD8 Cell Line (Caspase readout at 8 hrs) (AID 651713); note: potency is the fitted concentration of half-maximal effect
# Summary of the method: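 TMD8 cells (500/well) in phenol red-free RPMI with 5% FBS were treated with compounds for 8 h at 37C, 5% CO2. Caspase-Glo 3/7 luminescence was read after 15 min at room temperature and normalised to DMSO (0%) and 9.2 uM bortezomib (100%).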
# [11] = Cell Proliferation Assay against the TMD8 Cell Line (Caspase readout at 16 hrs) (AID 651712)
# Summary of the method: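 TMD8 cells (500/well) in phenol-red-free RPMI with glutamine, 5% FBS, were exposed to compounds for 16 h at 37 °C. Caspase 3/7 activation was read by Caspase-Glo luminescence; percent activity normalised to DMSO (0%) and 9.2 uM bortezomib final (100%).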
# [12] = qHTS assay for small molecule agonists of the antioxidant response element (ARE) signaling pathway (AID 651741; active = well fitted activation curve with a large enough effect in the signal ratio; the % refers to the signal ratio)
# Summary of the method: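 ARE-bla HepG2 cells (beta-lactamase reporter under ARE control) were plated at 2,000 cells/well, preincubated 5 h at 37 C/5% CO2, then treated with DMSO-dissolved compounds for 16 h at 37 C; LiveBLAzer B/G FRET substrate added, fluorescence read after 2 h at room temperature.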
# [13] = qHTS assay for small molecule activators of the p53 signaling pathway (AID 651743; active = well fitted activation curve with a large enough effect in the signal ratio, not every such curve was filed as active; the % refers to the signal ratio; note: series mostly up to about 92 µM); settings: HCT-116 p53RE-bla, beta-lactamase FRET ratio, 16 h; activation: active compounds read high
# Summary of the method: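 p53RE-bla HCT-116 cells with a stably integrated beta-lactamase reporter under p53 response elements were plated, rested 5 hours at 37 C/5% CO2, then exposed to compounds in DMSO for 16 hours at 37 C. LiveBLAzer B/G FRET substrate was read after 2 hours at room temperature.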
# [14] = qHTS assay for small molecule activators of the nuclear factor-kappa B (NF-kB) signaling pathway (AID 651749; active = well fitted activation curve with a large enough effect in the signal ratio; the % refers to the signal ratio; note: series mostly up to about 77 µM); settings: NF-kB-bla ME-180 cells, beta-lactamase FRET ratio, 16 h; active compounds read high
# Summary of the method: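 ME-180 cells stably carrying a beta-lactamase reporter under an NF-kB response element were exposed to compound or DMSO vehicle for 16 hr at 37C, 5% CO2. Pathway activation was read by FRET, since reporter expression disrupts FRET.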
# [15] = qHTS assay for small molecule disruptors of the mitochondrial membrane potential - 1 hr assay (AID 651754; calls by dose curve; note: nearly all actives have a fitted effect of over 35% in size)
# Summary of the method: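 HepG2 cells, attached overnight at 37C, were exposed to compound or DMSO vehicle for 1 hr at 37C, 5% CO2, then stained with Mito-MPS dye for 30 min. Red aggregate versus green monomer fluorescence reports membrane potential.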
# [16] = qHTS assay for small molecule disruptors of the mitochondrial membrane potential - 5 hr assay (AID 651755; calls by dose curve; note: nearly all actives have a fitted effect of over 40% in size)
# Summary of the method: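 HepG2 cells, attached overnight at 37C, were exposed to compound or DMSO for 5 hr at 37C, 5% CO2. Mito-MPS dye was then added for 30 min, and fluorescence read at 490/535 nm (monomers) and 540/590 nm (aggregates).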
# [17] = target: Tumor necrosis factor (Homo sapiens) (UniProt P01375); assay: qHTS assay to identify small molecules that stimulate Tumor Necrosis Factor-alpha (TNF-alpha) secretion (AID 651757; active = well fitted curve in the direction sought with a large enough effect in the signal ratio; the % refers to the signal ratio)
# Summary of the method: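 THP-1 cells were exposed to compounds for 17 hrs at 37 C, after which secreted TNF-alpha was measured by homogeneous HTRF (TR-FRET) using cryptate- and XL665-labeled anti-TNF-alpha antibodies, read after 3 hr at room temperature.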
# [18] = qHTS assay for environmental chemicals that activate the Aryl hydrocarbon Receptor (AhR) signaling pathway (AID 651777); settings: 1A2-DRE human hepatoma cells, luciferase, 24 h; active compounds read high; note: nearly all actives have a fitted effect of over 15% in size
# Summary of the method: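 Human hepatoma 1A2-DRE cells, stably carrying a dioxin response element and CYP1A2 promoter driving luciferase, were exposed to compounds for 24 hr at 37 C and 5% CO2. Luciferase signal was then read after 30 min One-Glo at room temperature.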
# [19] = target: Peroxisome proliferator-activated receptor alpha (Homo sapiens) (UniProt Q07869); assay: qHTS assay for small molecule agonists of the peroxisome proliferator-activated receptor alpha (PPARalpha) signaling pathway (AID 651778); settings: PathHunter PPARalpha complementation, chemiluminescence, 6 h; max response: active compounds read high
# Summary of the method: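 Cells plated at 2,000/well and held overnight at 37 C, 5% CO2, then compound added by pin tool for 6 hr; after PathHunter detection reagent and 60 min at room temperature, chemiluminescence from enzyme complementation was read.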
# Sequence of Glucagon-like peptide 1 receptor (Homo sapiens) (P43220 whole entry, looked up): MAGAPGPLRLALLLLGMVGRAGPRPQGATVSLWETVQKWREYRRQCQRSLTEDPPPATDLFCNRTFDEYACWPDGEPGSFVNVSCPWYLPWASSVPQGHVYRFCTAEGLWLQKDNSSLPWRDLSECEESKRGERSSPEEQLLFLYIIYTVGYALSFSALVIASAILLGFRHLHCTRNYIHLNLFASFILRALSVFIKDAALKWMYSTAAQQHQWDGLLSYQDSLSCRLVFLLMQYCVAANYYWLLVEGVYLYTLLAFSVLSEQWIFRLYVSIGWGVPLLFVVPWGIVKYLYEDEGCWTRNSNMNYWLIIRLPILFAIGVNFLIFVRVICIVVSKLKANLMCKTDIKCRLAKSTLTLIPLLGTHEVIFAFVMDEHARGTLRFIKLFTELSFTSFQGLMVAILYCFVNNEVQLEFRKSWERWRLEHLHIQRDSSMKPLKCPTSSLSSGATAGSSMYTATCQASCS
# Sequence of Tumor necrosis factor (Homo sapiens) (P01375 whole entry, looked up): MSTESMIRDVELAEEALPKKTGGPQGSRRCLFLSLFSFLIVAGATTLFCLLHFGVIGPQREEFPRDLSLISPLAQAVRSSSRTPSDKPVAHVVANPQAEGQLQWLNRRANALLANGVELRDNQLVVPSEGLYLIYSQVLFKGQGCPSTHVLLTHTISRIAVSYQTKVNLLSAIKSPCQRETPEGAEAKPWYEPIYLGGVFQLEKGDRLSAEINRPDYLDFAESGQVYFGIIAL
# Sequence of Glutaminase kidney isoform, mitochondrial (Homo sapiens) (O94925 whole entry, looked up, canonical isoform): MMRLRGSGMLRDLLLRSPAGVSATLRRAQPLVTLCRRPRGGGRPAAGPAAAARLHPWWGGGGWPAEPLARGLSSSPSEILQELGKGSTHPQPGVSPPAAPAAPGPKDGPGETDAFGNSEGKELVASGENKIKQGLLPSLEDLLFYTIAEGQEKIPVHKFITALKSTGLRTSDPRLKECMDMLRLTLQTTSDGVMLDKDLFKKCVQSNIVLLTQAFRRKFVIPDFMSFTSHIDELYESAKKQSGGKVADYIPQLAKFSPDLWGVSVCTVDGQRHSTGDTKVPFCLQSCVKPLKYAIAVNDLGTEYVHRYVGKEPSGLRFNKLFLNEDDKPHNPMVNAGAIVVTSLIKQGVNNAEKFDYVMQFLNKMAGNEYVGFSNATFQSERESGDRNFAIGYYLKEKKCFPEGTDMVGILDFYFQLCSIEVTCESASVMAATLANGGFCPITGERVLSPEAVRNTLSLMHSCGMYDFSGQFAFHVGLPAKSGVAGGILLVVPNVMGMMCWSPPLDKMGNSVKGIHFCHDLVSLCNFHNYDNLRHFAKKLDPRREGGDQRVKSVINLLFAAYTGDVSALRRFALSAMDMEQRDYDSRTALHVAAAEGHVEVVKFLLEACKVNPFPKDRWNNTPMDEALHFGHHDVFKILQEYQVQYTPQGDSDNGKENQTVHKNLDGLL
# Sequence of Peroxisome proliferator-activated receptor alpha (Homo sapiens) (Q07869 whole entry, looked up): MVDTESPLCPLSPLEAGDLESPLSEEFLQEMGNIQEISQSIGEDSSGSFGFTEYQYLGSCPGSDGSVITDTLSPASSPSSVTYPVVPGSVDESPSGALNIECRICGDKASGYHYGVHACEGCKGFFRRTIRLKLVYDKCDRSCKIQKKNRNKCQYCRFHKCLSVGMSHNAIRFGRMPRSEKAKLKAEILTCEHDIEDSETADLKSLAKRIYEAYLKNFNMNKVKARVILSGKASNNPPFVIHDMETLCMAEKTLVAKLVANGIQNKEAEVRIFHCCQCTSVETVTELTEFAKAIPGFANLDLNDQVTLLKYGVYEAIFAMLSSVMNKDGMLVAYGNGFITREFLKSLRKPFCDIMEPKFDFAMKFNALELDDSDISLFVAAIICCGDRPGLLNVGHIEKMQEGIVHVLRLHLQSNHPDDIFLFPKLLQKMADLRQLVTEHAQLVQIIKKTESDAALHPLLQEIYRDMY
compound,measurement,setting,value
C[C@]12CCC(=O)C=C1CC[C@@H]1[C@@H]2[C@@H](O)C[C@@]2(C)[C@H]1CC[C@]2(O)C(=O)COP(=O)(O)O,Potency,[1],inactive
CCCCCCCCCCCCCC[n+]1ccc(C)cc1,Potency,[1],2.56 µM (active)
same,Potency,[2],19.9 µM (active)
COC(=O)C1=C(C#N)NC(C)=C(C(=O)OC(C)C)C1c1cccc([N+](=O)[O-])c1 (stereo not drawn),Potency,[1],16.1 µM (active)
CN1C(=O)CN2CCc3ccccc3C2c2cc(Cl)ccc21 (stereo not drawn),Potency,[1],inactive
same,Potency,[2],inactive
Clc1cc(Cl)c(OCC#CI)cc1Cl,Potency,[1],28.7 µM (active)
Nc1ncnc2c1ncn2[C@@H]1O[C@H](COP(=O)(O)OP(=O)(O)OP(=O)(O)O)[C@@H](O)[C@H]1O,Potency,[1],inactive
same,Potency,[2],inactive
O=C(Nc1cccc(C(F)(F)F)c1)c1cc(Br)cc(Br)c1O,Potency,[1],inactive
CC(=O)N[C@@H](CC(=O)O)C(=O)N[C@@H](CCC(=O)O)C(=O)O (Ac-Asp-Glu-OH),Potency,[1],inactive
same,Potency,[2],inactive
CC(=O)Oc1c(C)cc(OCC(O)CNC(C)C)c(C)c1C (stereo not drawn),Potency,[1],inactive
same,Potency,[2],inactive
C=C1C(=CC=C2CCC[C@@]3(C)[C@@H]2CC[C@H]3[C@H](C)CCCC(C)C)C[C@@H](O)C[C@@H]1O,Potency,[1],0.0287 µM (active)
CCCCCCOc1ccc(C(=N)N(CCCC)CCCC)c2ccccc12,Potency,[1],22.8 µM (active)
O=C(O)c1cc(O)c2c(c1)[O][Bi][O]2,Potency,[1],inactive
same,Potency,[2],inactive
CO[C@H](C(=O)[C@@H](O)[C@@H](C)O)C1Cc2cc3cc(O[C@H]4C[C@@H](O[C@H]5C[C@@H](O)[C@H](O)[C@@H](C)O5)[C@@H](O)[C@@H](C)O4)c(C)c(O)c3c(O)c2C(=O)[C@H]1O[C@H]1C[C@@H](O[C@H]2C[C@@H](O[C@H]3C[C@](C)(O)[C@H](O)[C@@H](C)O3)[C@H](O)[C@@H](C)O2)[C@H](O)[C@@H](C)O1 (stereo partly drawn),Potency,[1],inactive
same,Potency,[2],22.4 µM (active)
C#CCOc1ccc2c(C)cc(=O)oc2c1,Potency,[1],inactive
same,Potency,[2],inactive
Oc1cc(O)c2c(c1)OC(c1ccc(O)c(O)c1)C(O)C2 (stereo not drawn),Potency,[1],inactive
same,Potency,[2],inactive
COC(C(=O)C(O)C(C)O)C1Cc2cc3cc(OC4CC(OC5CC(O)C(O)C(C)O5)C(O)C(C)O4)c(C)c(O)c3c(O)c2C(=O)C1OC1CC(OC2CC(OC3CC(C)(O)C(O)C(C)O3)C(O)C(C)O2)C(O)C(C)O1 (stereo not drawn),Potency,[1],inactive
same,Potency,[2],22.4 µM (active)
Cc1c(C)c2c(c(C)c1O)CC[C@@](C)(CCC[C@@H](C)CCC[C@@H](C)CCCC(C)C)O2,Potency,[1],inactive
same,Potency,[2],inactive
COc1ccc2c3c1O[C@H]1C[C@@H](O)C=C[C@@]31CCN(C)C2,Potency,[1],inactive
same,Potency,[2],inactive
CC(NNC(=O)c1ccccc1)c1ccccc1 (stereo not drawn),Potency,[1],inactive
same,Potency,[2],inactive
COC(=O)CCC(=O)CN,Potency,[1],inactive
CC1=C(/C=C/C(C)=C/C=C/C(C)=C/C=C/C=C(C)/C=C/C=C(C)/C=C/C2=C(C)CCCC2(C)C)C(C)(C)CCC1,Potency,[1],inactive
CCCCC(=O)O[C@]1(C(=O)CO)[C@H](C)C[C@H]2[C@@H]3CCC4=CC(=O)C=C[C@]4(C)[C@@]3(F)[C@@H](O)C[C@@]21C,Potency,[1],inactive
same,Potency,[2],inactive
O=C(COc1ccc(Cl)cc1)OCCNC12CC3CC(CC(C3)C1)C2,Potency,[1],inactive
same,Potency,[2],inactive
CC(C(=O)O)c1ccc(N2Cc3ccccc3C2=O)cc1 (stereo not drawn),Potency,[1],inactive
same,Potency,[2],inactive
CCCCCCCCCCCCCCCC(=O)OCC(COC(=O)CCCCCCCCCCCCCCC)OC(=O)CCCCCCCCCCCCCCC,Potency,[1],inactive
same,Potency,[2],inactive
C[C@@H]1CCC2[C@@H](C)[C@@H](O)O[C@@H]3O[C@@]4(C)CC[C@@H]1[C@@]23OO4 (stereo partly drawn),Potency,[1],1.02 µM (active)
same,Potency,[2],inactive
CCN(CC)CCOc1ccc(-c2nc3cc(Cl)ccc3s2)cc1,Potency,[1],inactive
same,Potency,[2],inactive
COCC(=O)Nc1cc(Sc2ccccc2)ccc1N=C(NC(=O)OC)NC(=O)OC,Potency,[1],inactive
same,Potency,[2],inactive
CCCC(=O)Nc1ncnc2c1ncn2C1OC2COP(=O)(O)OC2C1OC(=O)CCC (stereo not drawn),Potency,[1],5.73 µM (active)
same,Potency,[2],inactive
CCCC(=O)O[C@]1(C(=O)CCl)[C@H](C)C[C@@H]2[C@H]3CCC4=CC(=O)C=C[C@]4(C)[C@@]3(F)C(=O)C[C@@]21C,Potency,[1],inactive
same,Potency,[2],inactive
CCCCC(C)(O)C/C=C/[C@H]1[C@H](O)CC(=O)[C@@H]1CCCCCCC(=O)OC (stereo partly drawn),Potency,[1],0.181 µM (active)
same,Potency,[2],inactive
NC1C2CN(c3nc4c(cc3F)c(=O)c(C(=O)O)cn4-c3ccc(F)cc3F)CC12 (stereo not drawn),Potency,[1],inactive
same,Potency,[2],inactive
CN1Cc2c(N)cccc2C(c2ccccc2)C1 (stereo not drawn),Potency,[3],12.6 µM (active)
same,outcome,[4],inactive
same,outcome,[5],inactive
same,outcome,[6],inactive
CCOc1cc2ncc(C#N)c(Nc3ccc(OCc4ccccn4)c(Cl)c3)c2cc1NC(=O)/C=C/CN(C)C,Potency,[7],37.2 µM (active)
same,outcome,[8],inactive
same,Potency,[9],7.49 µM (active)
same,Potency,[10],23.5 µM (active)
CC(NC(=O)Cc1cc(F)cc(F)c1)C(=O)NC(C(=O)OC(C)(C)C)c1ccccc1 (stereo not drawn),Potency,[7],inactive
same,outcome,[8],inactive
same,Potency,[9],inactive
same,Potency,[11],inactive
same,Potency,[10],inactive
CC(C)=O,Potency,[1],inactive
same,Potency,[12],inactive
same,activation,[13],-0.255%
same,activation,[14],2.82%
same,outcome,[15],inactive
same,outcome,[16],inactive
same,outcome,[17],inactive
same,activation,[18],-1.82%
same,max response,[19],-7.67%
